Screens from PubChem.
14-3-3g Raf: alters human 14-3-3 gamma binding to Raf peptide | P61981 | FP, 14-3-3gamma / TMR-pS259-Raf peptide binding | inhibition, % at 40 µM | hit rate 0.19% among 160,000 | AID 422; in the data active = inhibition above about 30%;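 also: 0% = protein plus tracer without compound and 100% = blank with tracer alone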
Target sequence (P61981 whole entry, looked up): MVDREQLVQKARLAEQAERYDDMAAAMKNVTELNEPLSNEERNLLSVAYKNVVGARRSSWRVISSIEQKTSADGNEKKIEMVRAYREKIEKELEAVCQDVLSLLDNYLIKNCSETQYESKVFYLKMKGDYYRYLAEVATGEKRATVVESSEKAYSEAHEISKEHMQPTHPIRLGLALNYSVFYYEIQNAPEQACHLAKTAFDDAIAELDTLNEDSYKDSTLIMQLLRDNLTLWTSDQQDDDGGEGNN
Active calls of the source: *; + = active, no number; ! = not confirmed by another sample. The full list was thinned out, with hits kept by preference.

SMILES	14-3-3g Raf
Cc1ccc(N2C(=O)c3cccc4c(Cl)ccc(c34)C2=O)cc1	-35
Cc1ccc(NC(=O)c2cccs2)cc1Cl	-3
O=C(C[n+]1ccc2ccccc2c1)c1ccc2c(c1)Cc1ccccc1-2	-24
Fc1ccccc1C1C=C(c2cccc(Br)c2)Nc2nc3ccccc3n21 (stereo not given)	-11
CC12COc3ccccc3C1c1sc(=O)[nH]c1SC2 (stereo not given)	108*
O=[N+]([O-])c1ccc(N2CCCC2)c(S(=O)(=O)N2CCOCC2)c1	-5
CCOC(=O)C1=C(C)C2C3C(=O)N(c4ccccc4Cl)C(=O)C3C1(C)C1C(=O)N(c3ccccc3Cl)C(=O)C21 (stereo not given)	-84
CCOc1ccc(NC(=O)c2sc3ncnc(N4CCC(C)CC4)c3c2C)cc1	-3
CCCSc1nnc2c(n1)OC(C=Cc1ccco1)Nc1ccc(Br)cc1-2 (stereo not given)	58*
Cc1ccc(CNC(=O)c2ccc(N3CCCCCC3)c([N+](=O)[O-])c2)cc1	5
O=C1c2cccc3c(NCCO)ccc(c23)C(=O)N1c1ccc(Cl)cc1	140*
CC1=C(C(=O)OCC2CCCO2)C(c2cccc(O)c2)C2=C(CC(C)(C)CC2=O)N1 (stereo not given)	-7
O=C(CN1C(=O)c2ccccc2C1=O)NCc1ccccn1	14
Oc1ccc(Cl)cc1C=Nc1ccc(-c2nc3cc(Cl)ccc3o2)cc1	84*
COc1ccc(N=Cc2cc(Cl)cc([N+](=O)[O-])c2O)cc1Cl	-20
COCCNC(=O)c1ccc(CS(=O)(=O)Cc2cccc(C)c2)o1	6
COCCCNC(=O)c1ccccc1Cl	0
O=c1[nH]c2c(s1)C1c3c(ccc4ccccc34)OCC1CS2 (stereo not given)	3
Cc1ccc(N2N=C(c3ccccc3)CC2c2ccccc2)cc1 (stereo not given)	-9
CN1CCN(c2ccc([N+](=O)[O-])cc2S(=O)(=O)N2CCCC2)CC1	39*
CCn1c2ccccc2c2nc3cc4ccccc4cc3nc21	116*
CCCSc1nnc2c(n1)OC(c1ccsc1)Nc1ccc(Br)cc1-2 (stereo not given)	-65
O=C1c2ccccc2C(=O)c2c1ccc(C(=O)N1CCCC1)c2NCCO	-244
COC(=O)C1=CN(Cc2ccc(Cl)cc2)C=C(C(=O)OC)C1c1cc(OC)c(OC)cc1Br	-2
CCOC(=O)c1cc2c(=O)n3ccccc3nc2n(CCCOC)c1=NC(=O)c1cccc2ccccc12	-17
SMILES	14-3-3g Raf
Oc1ccc2nonc2c1	-5
CC(=O)Nc1nc2ccccc2n1CCN1CCCCC1	1
CCN1C(=O)c2ccc(S(=O)(=O)N3CCCCCC3)c3cccc1c23	1
COC(=O)C1=C(C)N(C)C(C)=C(C(=O)OC)C1c1ccc(C(=O)OC)cc1	113*
COC(=O)CCCCCNc1ccc(C(=O)OC)cc1N	-12
O=C(CSc1oc(-c2cccs2)nc1S(=O)(=O)c1ccc(Br)cc1)NC1CCCCC1	-51
Cc1cccc(NC(=O)CCN2C(=S)NC(C)(C)CC2C)c1C (stereo not given)	4
CCCCSc1nnc2c(n1)OC(CC)Nc1ccc(Br)cc1-2 (stereo not given)	-35
O=C(O)CC(C(=O)OCC1CCCO1)N1CCOCC1 (stereo not given)	-6
Cc1cc(C)cc(-n2ccnc2SCC(=O)Nc2c(C)cc(C)cc2C)c1	1
O=C(O)CCN1C(=O)C(=O)/C(=C(/O)c2ccccc2)C1c1ccc(Cl)cc1 (stereo not given)	1
O=C(c1scc2c1OCCO2)N1CCN(c2ccc(F)cc2)CC1	-3
Cc1ccc(CSc2nnc3c(n2)OC(c2cccc(C)n2)Nc2ccccc2-3)cc1 (stereo not given)	32*
CC(=O)Nc1ccc(N2C(=O)c3ccc(Oc4cccc(NC(C)=O)c4)cc3C2=O)cc1	-6
O=C(C1CCC(CNS(=O)(=O)c2ccccc2)CC1)N1CCc2ccccc2C1 (stereo not given)	-1
COC(=O)C1=C(C(=O)OC)C(c2cc([N+](=O)[O-])ccc2OCc2ccccc2Cl)c2sc(=O)[nH]c2S1 (stereo not given)	-9
Cc1cc(=O)oc2c(CN3CCCCC3)c(O)c(Cl)cc12	-7
COc1cccc(CNC(=O)CCS(=O)(=O)c2ccc3c(c2)CC(C)N3C(C)=O)c1 (stereo not given)	0
C=CCSc1nnc2c(n1)OC(c1ccc(C(=O)OC)cc1)Nc1ccccc1-2 (stereo not given)	-51
CCCSc1nnc2c(n1)OC(c1ccc(N(CC)CC)cc1)Nc1ccccc1-2 (stereo not given)	39*
CC(=O)Nc1ccc(S(=O)(=O)N2CCCCC2c2cccnc2)cc1 (stereo not given)	-4
CC1CC(C)(C)NC(=S)N1CC(=O)N1CCCCC1 (stereo not given)	3
CCOC(=O)C1=C(C)NC(C)=C(C(=O)OC)C1c1cccc([N+](=O)[O-])c1 (stereo not given)	0
Cc1ccc(N=Cc2ccccc2O)c(C(=O)c2ccccc2)c1	-2
Cc1ccc(O)c(N=Cc2ccc(OCc3ccccc3)cc2)c1	-19
SMILES	14-3-3g Raf
CC(C)CCNC(=O)c1cc(S(=O)(=O)N2CCc3ccccc32)ccc1F	1
O=C(CCNC(=O)Cn1cnc2sc3c(c2c1=O)CCCC3)NCc1cccnc1	-2
CC(C)CSc1oc(-c2cccs2)nc1S(=O)(=O)c1ccc(Br)cc1	-76
CC1=C(C(=O)Nc2ccc(Cl)cc2)C(c2cccc(Br)c2)NC(=S)N1 (stereo not given)	-10
CCOC(=O)c1cnc2c(C#N)cnn2c1-c1ccccc1	0
COc1ccc(C2Nc3ccccc3C(=O)N2c2ccccc2)cc1Cn1nnc2ccccc21 (stereo not given)	-12
Cc1[nH]c2ccc(-c3nnc(SCC(=O)O)n3-c3ccc(Br)cc3)cc2c1C	-18
CC12CC(c3ccccc3O1)N(C(=O)c1cccs1)C(=O)N2c1ccc(Cl)cc1 (stereo not given)	3
O=C1c2ccccc2-c2ccc(Br)c3cccc1c23	-1
N#Cc1c(N=Cc2cc([N+](=O)[O-])ccc2O)sc2c1CCCC2	-13
O=C1C2C3C=CC(C2C(=O)N1c1ccc(O)cc1)C1C2C(=O)N(c4ccc(O)cc4)C(=O)C2C31 (stereo not given)	64*
Cc1ccc2nc(-c3ccc(Cl)c(NC(=O)Cc4ccccc4)c3)oc2c1	-16
O=C(CSc1nnc2ccccn12)Nc1ccc2ccccc2c1	1
O=C(Oc1ccc(OC(=O)c2cccnc2)cc1)c1cccnc1	-29
Cc1ccc(CSc2nnc3c(n2)OC(c2ccncc2)Nc2ccccc2-3)cc1 (stereo not given)	76*
CCCSc1nnc2c(n1)OC1(CCCC1)Nc1ccc(Br)cc1-2	-58
Nc1ccc(NCCO)c(N)c1	91*
CCCOc1ccc(C2Oc3ccccc3C3CC(c4cccs4)=NN32)cc1 (stereo not given)	-49
COc1ccc(CNC(=O)c2ccc3c(c2)N(Cc2ccc(C)cc2)C(=O)CS3)cc1	-1
Cc1ccc2nc(C)cc(OCC(=O)O)c2c1	-6
CC(C)(C)n1cnc2cc(NCc3ccccn3)ccc21	32*
O=C(O)CSc1nnc2c(n1)OC1(CCCC1)Nc1ccccc1-2	-4
CCSc1nnc2c(n1)OC(c1ccc(C(=O)O)cc1)Nc1ccccc1-2 (stereo not given)	3
O=C(Nc1cccc(C(F)(F)F)c1)c1ccc(Br)c([N+](=O)[O-])c1	73*
O=C(C1=C(O)C(=O)N(c2nncs2)C1c1cccc(Br)c1)c1cccs1 (stereo not given)	84*
